Records with an inconclusive call do not appear. Entries that show only a call come without a potency. Active and inactive are the calls of the source. Calls follow the shape of the dose curve; as a rule, active = well fitted curve in the direction sought with a large enough effect in the signal ratio in the repeat runs (not every such curve was filed as active); inconclusive = weak or mixed curves, or effect the other way; inactive = no such curve, though single readings can be large or run the other way; the % refers to the signal ratio.
Biological target: Estrogen receptor (Homo sapiens) (UniProt P03372)
Experiment: qHTS assay to identify small molecule antagonists of the estrogen receptor alpha (ER-alpha) signaling pathway (AID 743069)
Conditions: HEK293 ER-alpha-UAS-bla, beta-lactamase ratio, antagonist mode; series mostly up to 69.4 µM
Text: National Center for Advancing Translational Sciences [NCATS]
NIH Chemical Genomics Center [NCGC]
U.S. Environmental Protection Agency [EPA]
National Institutes of Environmental Health Sciences [NIEHS]
National Toxicology Program [NTP]
U.S. Food and Drug Administration [FDA]
Estrogen receptor (ER), a nuclear hormone receptor, plays an important role in development, metabolic homeostasis and reproduction. Two subtypes of ER, ER-alpha and ER-beta have similar expression patterns with some uniqueness in both types. Endocrine disrupting chemicals (EDCs) and their interactions with steroid hormone receptors like ER causes disruption of normal endocrine function. To identify the compounds that inhibit ER signaling, an ER-alpha-UAS-bla GripTiteTM cell line (Invitrogen, Carlsbad, CA, USA) containing a beta-lactamase reporter gene under the control of an Upstream Activator Sequence (UAS) stably integrated into HEK293 cells was used to screen the Tox21 10K compound library.
Tox21 Assay Protocol Summary:
ER-alpha-bla cells were cultured in assay medium containing 2% charcoal stripped FBS overnight in the culture flasks before the assay was performed. The cells were dispensed at 5,000 cells/5 uL of assay medium per well into black wall/clear-bottom 1536-well plates using a Multidrop Combi (ThermoFisher Scientific, Waltham, MA) dispenser. After the assay plates were incubated at a 37C and 5% CO2 for 4 hr, 23 nL of compounds dissolved in DMSO, positive controls or DMSO only was transferred to the assay plate by a Pintool station (Kalypsys, San Diego, CA), followed by addition of 1 uL of 17beta-estradiol in assay medium using a Flying Reagent Dispenser (Aurora Discovery, San Diego, CA). The plates were incubated at 37C and 5% CO2 for 18 hr. Then 1 uL of LiveBLAzerTM B/G FRET substrate was added using a Flying Reagent Dispenser, the plates were incubated at room temperature for 2 hours, and fluorescence intensity was measured by an Envision plate reader (PerkinElmer, Shelton, CT).

Sequence of Estrogen receptor (Homo sapiens) (P03372 whole entry, looked up): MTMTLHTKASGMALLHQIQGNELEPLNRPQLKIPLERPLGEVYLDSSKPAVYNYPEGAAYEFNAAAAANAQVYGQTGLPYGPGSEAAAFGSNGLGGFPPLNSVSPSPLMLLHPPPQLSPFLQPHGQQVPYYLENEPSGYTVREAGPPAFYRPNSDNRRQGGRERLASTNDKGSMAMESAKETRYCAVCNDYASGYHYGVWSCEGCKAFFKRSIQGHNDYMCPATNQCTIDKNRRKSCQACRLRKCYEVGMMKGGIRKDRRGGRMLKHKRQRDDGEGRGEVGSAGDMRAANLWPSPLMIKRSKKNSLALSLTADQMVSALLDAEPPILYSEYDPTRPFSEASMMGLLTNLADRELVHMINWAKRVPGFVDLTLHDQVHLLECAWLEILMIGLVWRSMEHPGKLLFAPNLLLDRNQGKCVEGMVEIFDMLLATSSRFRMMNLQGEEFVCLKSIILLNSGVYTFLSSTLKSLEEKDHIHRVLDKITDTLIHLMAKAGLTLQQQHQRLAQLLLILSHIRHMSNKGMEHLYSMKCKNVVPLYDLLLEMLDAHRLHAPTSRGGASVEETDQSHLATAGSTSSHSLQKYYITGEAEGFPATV

Compound | Potency
C[N+]1(C)[C@@H]2CC(OC(=O)[C@H](CO)c3ccccc3)C[C@H]1[C@@H]1O[C@@H]12 (stereo not given in full) | inactive
C=CC(=O)OCCCl | inactive
CC(COc1ccccc1)NN (stereo not given) | inactive
CCCCc1ccc2c(n1)[C@@H](c1ccc(OC)cc1C[C@H](C)C(=O)O)[C@H](C(=O)O)[C@H]2c1ccc2c(c1)OCO2 | inactive
CCN(CC#N)c1cccc(C)c1 | inactive
CC(=O)Oc1cccc(C)c1 | inactive
CN1C(C)(C)CC(O)CC1(C)C | inactive
CCC(C(=O)NC(=O)NC(C)=O)c1ccccc1 (stereo not given) | inactive
CNC(=O)Nc1ccc(Cl)c(Cl)c1 | inactive
CCOC(=O)COc1cc(-n2ncc(C(F)(F)F)c(C)c2=O)c(F)cc1Cl | inactive
CCC(C)(CCCC(C)C)OC(C)=O (stereo not given) | inactive
CC(=O)C1CCCCC1=O (stereo not given) | inactive
CC1=CC(=O)[C@H]2C[C@@H]1C2(C)C | inactive
N[C@H](C(=O)O)[C@@H](O)c1ccc(O)c(O)c1 | inactive
CCCCN(CCC(=O)OCC)C(C)=O | inactive
CCN1C=CN(C)C1C (stereo not given) | inactive
CC(CC=O)CC(C)(C)C (stereo not given) | inactive
C=COCC1CCC(COC=C)CC1 (stereo not given) | inactive
CC1=CCC(O)(C(C)C)CC1 (stereo not given) | inactive
CC1=NS(=O)(=O)c2cc(Cl)ccc2N1 | inactive

Compound | Potency
CC(N)C12CC3CC(CC(C3)C1)C2 (stereo not given) | inactive
O=C(O)c1cn(C2CC2)c2cc(N3CCNCC3)c(F)cc2c1=O | inactive
CO[C@@]1(NC(=O)C(C(=O)O)c2ccc(O)cc2)C(=O)N2C(C(=O)O)=C(CSc3nnnn3C)CO[C@@H]21 (stereo not given in full) | inactive
O=C(O)c1cc(C(=O)O)cc(C(=O)O)c1 | inactive
CC1=NN(c2cccc(S(=O)(=O)O)c2)C(=O)C1 | inactive
CN(C)CCN(C)CCN(C)C | inactive
O=C(O)Cc1csc(-c2ccc(Cl)cc2)n1 | inactive
FB(F)F | inactive
C=CCOCC(O)CO (stereo not given) | inactive
CC(C)COC(=O)c1ccc(N)cc1 | inactive
CCCCCCCCCC[N+](C)(C)[O-] | inactive
O=C(O)CNC(=O)c1ccc(CO)o1 | inactive
CC(C)=CCC/C(C)=C/C#N | inactive
CCCCCCC1CCC(=O)O1 (stereo not given) | inactive
O=C(O)CC(C(=O)O)S(=O)(=O)O (stereo not given) | inactive
COc1ccc2cc1Oc1cc3c(cc1OC)CC[N+](C)(C)[C@H]3Cc1ccc(cc1)Oc1c(OC)c(OC)cc3c1[C@@H](C2)[N+](C)(C)CC3 | inactive
N[C@@H](CCC(=O)O)C(=O)O | inactive
C=CCCC(=O)O | inactive
CC(CO)(CO)[N+](=O)[O-] | inactive
CC(=O)c1cnccn1 | inactive

From PubChem BioAssay (Tox21)
